These results are taken from PubChem BioAssay AID652115 (Broad Institute, 2013).

As usually defined, the inhibition is the drop in the measured response relative to a control, in per cent.

Hit rate of the full screen: of about 330,000 compounds, about 3,800 (1.2%) were called active. No stated cut-off is given here; in the data, active means inhibition above about 15%; inconclusive means no clear call, values can overlap the other calls; inactive means below that. This excerpt belongs to a sample that is enriched for actives.

This assay deals with NAD-dependent protein deacylase sirtuin-5, mitochondrial (Homo sapiens) (UniProt Q9NXA8). The assay is described as follows: SIRT5 desuccinylase inhibitors, primary screen, biochemical, fluorescence imaging, single point, set 5 (AID 652115). The following applies: Purified SirT5, succinyl-peptide AMC, trypsin-coupled fluorescence; at 15 µM; stronger effect = higher value.
Chain of NAD-dependent protein deacylase sirtuin-5, mitochondrial (Homo sapiens) (Q9NXA8 whole entry, looked up): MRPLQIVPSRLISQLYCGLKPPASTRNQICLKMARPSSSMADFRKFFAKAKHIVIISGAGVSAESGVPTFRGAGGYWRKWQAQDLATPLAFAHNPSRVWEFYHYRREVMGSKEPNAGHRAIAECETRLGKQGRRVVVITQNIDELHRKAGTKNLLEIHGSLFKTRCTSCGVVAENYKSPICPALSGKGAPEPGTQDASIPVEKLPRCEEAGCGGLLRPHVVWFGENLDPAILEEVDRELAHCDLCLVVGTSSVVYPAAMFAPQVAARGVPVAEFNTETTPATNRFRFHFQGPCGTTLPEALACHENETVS
As to `COc1ccc(CN(C)C[C@@H]2OCCCC[C@H](C)Oc3ccc(NS(=O)(=O)c4ccc(F)cc4)cc3C(=O)N([C@H](C)CO)C[C@H]2C)cc1`, the inhibition is -3.51% (inactive). To `COc1ccccc1-c1nnc(NC(=O)c2cccc(N3C(=O)CCC3=O)c2)o1` belongs 1.38% (inactive); to `O=S(=O)(Cc1ccccc1)c1nc2ccccc2n1Cc1ccccn1`, 21.7% (active); to `CCC(=O)N1[C@@H]2c3ccc(-c4ccc(F)cc4)c(=O)n3C[C@H]1[C@H](CO)[C@H]2C(=O)N(C)C`, -32.2% (inactive). `Cc1ccc(S(=O)(=O)N(C)C[C@@H]2OCCCC[C@@H](C)Oc3ccc(NS(=O)(=O)c4ccccc4)cc3C(=O)N([C@H](C)CO)C[C@@H]2C)cc1`: the inhibition was 15% (inactive).

In the case of `O=C(COC(=O)c1ccc(O)cc1O)c1ccc2c(c1)OCCO2`, the inhibition is 19.1% (active). To `CCNC(=O)C[C@@H]1CC[C@@H]2[C@@H](COc3ccc(NC(C)=O)cc3C(=O)N2C)O1` belongs 1.4% (inactive). For the compound `COc1ccc(C#Cc2ccc3c(c2)[C@]2(C(=O)N3)[C@H](c3ccccc3OCCO)N3[C@H](c4ccccc4)[C@H](c4ccccc4)OC(=O)[C@H]3[C@@H]2C(=O)N2CCCCCCC2)cc1`, the inhibition was 0.608% (inactive). With `CCOC(=O)c1c(NC(=O)C(C)Sc2c[nH]c3ccccc23)sc2c1CCC2` (configuration not stated), the inhibition was 0.63% (inactive). To `Cc1noc(C)c1NC(=O)N[C@H]1C=C[C@@H](CC(=O)Nc2ccccc2)O[C@H]1CO` belongs 1.42% (inactive). For `COc1cccc(S(=O)(=O)N[C@@H]2C=C[C@H](CC(=O)NC3CCC3)O[C@@H]2CO)c1`, the inhibition was -3.76% (inactive). As to `COc1ccc2c3c(n(C)c2c1)[C@H](CO)N(C)CC31CN(S(=O)(=O)c2cccc(C)c2)C1`, the inhibition was 4.2% (inactive).

With `Nc1nc2c(ncn2[C@@H]2O[C@H](CNCc3ccc(OCCCN4CCOCC4)cc3)[C@@H](O)[C@H]2O)c(=O)[nH]1`, the inhibition was 22.3% (active). With `CO[C@H]1CN(C)C(=O)c2cc(NS(C)(=O)=O)ccc2OC[C@@H](C)N(Cc2ccccc2)C[C@@H]1C`, the inhibition was -4.85% (inactive). For `O=C(NC1CCCC1)[C@H]1[C@H](CO)[C@H]2Cn3c(ccc(-c4ccccc4F)c3=O)[C@@H]1N2C(=O)CC1CC1`, the inhibition was -18.6% (inactive). For `Nc1ccccc1-c1cn(CC(=O)Nc2ccon2)nn1`, the inhibition is -0.431% (inactive). For the compound `O=C(COC(=O)c1ccc(Br)o1)NC12CC3CC(CC(C3)C1)C2`, the inhibition was 15.6% (active).

Turning to `Cc1cc(C)c2[nH]c(=O)c(CN(Cc3ccccc3)C(=S)NCCCN(C)C)cc2c1`, the inhibition is -6.33% (inactive). As to `O=C(Nc1ccc(C(F)(F)F)cc1)N[C@@H]1CC[C@H](CCNC(=O)c2ccccc2F)O[C@@H]1CO`, the inhibition was 0.363% (inactive). To `C[C@@H]1CN([C@H](C)CO)S(=O)(=O)c2ccc(-c3cncnc3)cc2O[C@H]1CN(C)C(=O)Cc1ccccc1` belongs 1.64% (inactive).

Take `Cc1csc(NC(=O)c2ccc(-c3ccc(Cl)cc3Cl)o2)n1`: the inhibition was -0.507% (inactive). Regarding `Cc1ccccc1C(=O)OC1OC(=O)C(Cl)=C1Nc1ccccc1` (configuration not stated), the inhibition was -2.37% (inactive). To `CCCNC(=O)C[C@H]1CC[C@H]2[C@@H](COC[C@@H](O)CN2C(=O)Nc2ccc(Cl)c(Cl)c2)O1` belongs 3.46% (inactive); to `CC(=O)N[C@@H]1CC[C@@H](CCNC(=O)C2CC2)O[C@H]1CO`, -0.463% (inactive). In the case of `CCCN(C)C[C@H]1Oc2ncc(C#CCOC)cc2C(=O)N([C@@H](C)CO)C[C@H]1C`, the inhibition is 0.664% (inactive).

For `COc1cc(/C=C2\C(=N)N3N=C(CC(=O)N4CCOCC4)SC3=NC2=O)cc(OC)c1OC`, the inhibition is -5.1% (inactive). `CN(C)C(=O)C[C@H]1C=C[C@@H](NC(=O)C2CCC2)[C@@H](CO)O1`: the inhibition was -0.42% (inactive). Next, `CC1c2nc3ccccc3n2C(CC(=O)NCCCN2CCOCC2)C(=O)N1Cc1ccccc1` (configuration not stated): 112% (active); `COc1cnc(SCc2ccc(Cl)c(Cl)c2)nc1Cl`: -1.51% (inactive).

As to `COc1ccc(S(=O)(=O)Nc2ccc3c(c2)C(=O)N([C@H](C)CO)C[C@H](C)[C@@H](CN(C)Cc2ccc(-c4ccccc4)cc2)O3)cc1`, the inhibition is 16.6% (active). Take `C[C@@H]1CN([C@H](C)CO)S(=O)(=O)c2ccc(C#CCN(C)C)cc2O[C@H]1CN(C)C(=O)CC1CC1`: the inhibition is 2.43% (inactive). For `COCC(=O)Nc1ccc2c(c1)[C@H]1C[C@H](CC(=O)NCc3ccc(OC)cc3)O[C@@H](CO)[C@H]1O2`, the inhibition is -0.814% (inactive).

`Cc1ccc(NC(=O)Cn2c(C)csc2=O)cc1`: the inhibition is 4.07% (inactive). To `Cc1sc(NC(=O)c2ccc3ncsc3c2)c(C(N)=O)c1C` belongs -6.86% (inactive); to `COCC#Cc1ccc([C@H]2[C@@H](CO)N3C(=O)CN(C(=O)C4CCCC4)C[C@@H]23)cc1`, 0.614% (inactive).

`CCN(CC(=O)NCCc1ccccc1)S(=O)(=O)c1ccccc1`: the inhibition is 13.5% (inactive). In the case of `O=C(C=CC(=O)Nc1ccc(F)cc1F)Nc1ccc(F)cc1F`, the inhibition is 2.61% (inactive). On to `COCc1cc(N2CCN(C(=O)OC(C)(C)C)C[C@@H]2C)ccc1N1CCN(Cc2ccccc2)[C@H](C)C1`, for which the inhibition was -1.86% (inactive). Turning to `COc1ccccc1NC(=O)CCCc1c[nH]c2ccccc12`, the inhibition is -1.4% (inactive). Next, `Cc1ccc(-c2csc(NC(=O)Cn3[nH]c(=O)c4ccccc4c3=O)n2)cc1`: 112% (active). As for `Cc1ccnc(NC(=O)c2ccc(Cl)c([N+](=O)[O-])c2)c1`, the inhibition is -6.51% (inactive).

Take `CC(=O)N(C)C[C@H]1Oc2ncc(-c3cccc(F)c3)cc2C(=O)N([C@@H](C)CO)C[C@H]1C`: the inhibition is 25.3% (active).

Consider `COCC#Cc1cnc2c(c1)C(=O)N([C@H](C)CO)C[C@@H](C)[C@@H](CN(C)Cc1ccccc1F)O2`, for which the inhibition is 1.75% (inactive). For the compound `COc1cc(OC)c(S(=O)(=O)Nc2ccccc2C(=O)O)cc1S(=O)(=O)Nc1ccccc1C(=O)O`, the inhibition is 0.719% (inactive).

For the compound `CCc1nnc(NS(=O)(=O)c2ccc(NC(=O)c3cccc(OC(F)(F)C(F)F)c3)cc2)s1`, the inhibition was -3.94% (inactive). With `CCN1/C(=C\c2ccc3ccccc3[n+]2CC)Sc2cc(C)ccc21`, the inhibition is 28.6% (active). With `O=C(C[C@H]1CC[C@H]2[C@@H](COC[C@@H](O)CN2Cc2ccccc2F)O1)NCc1ccccc1F`, the inhibition is 3.18% (inactive).
